# From PubChem BioAssay
# Cruzain inh noDet = qHTS Assay for Promiscuous and Specific Inhibitors of Cruzain (without detergent). purified cruzain, Z-FR-AMC fluorescence, no detergent. Potency, µM, without a hit: max response, negative = inhibition, usual class: inhibitors. Cruzipain (Trypanosoma cruzi), P25779. hit rate 2.3% among 200,000;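 note: plate controls were enzyme without inhibitor for no effect and buffer without enzyme for full effect; nearly all actives have a fitted effect of over 40% in size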
# Target sequence (P25779 123-467 limits assumed): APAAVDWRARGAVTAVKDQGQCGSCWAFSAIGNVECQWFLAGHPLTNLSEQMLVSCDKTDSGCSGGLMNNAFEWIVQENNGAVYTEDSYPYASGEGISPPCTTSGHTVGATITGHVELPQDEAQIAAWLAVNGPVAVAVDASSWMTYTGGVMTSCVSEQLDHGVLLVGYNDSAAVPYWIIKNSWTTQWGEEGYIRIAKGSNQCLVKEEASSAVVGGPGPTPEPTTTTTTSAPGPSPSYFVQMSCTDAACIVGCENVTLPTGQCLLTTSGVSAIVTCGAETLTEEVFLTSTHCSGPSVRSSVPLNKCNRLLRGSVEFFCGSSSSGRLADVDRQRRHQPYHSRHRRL
#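 Purified cruzain at 1.5 nM, pre-incubated 15 min with compound at room temperature in 100 mM sodium acetate pH 5.5, 5 mM DTT, 0.00005% Triton X-100. Reaction started with 2 uM Z-FR-AMC; AMC fluorescence increase over 60 s gives rate.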
# Cruzain inh Det = qHTS Assay for Promiscuous and Specific Inhibitors of Cruzain (with detergent); Potency, µM, without a hit: max response, negative = inhibition, usual class: inhibitors; AID 1478, 2009; purified cruzain, Z-FR-AMC fluorescence, 0.01% Triton; Cruzipain (Trypanosoma cruzi), P25779; hit rate 0.43% among 200,000;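 note: plate controls were neutral wells for no effect and buffer without enzyme for full effect; nearly all actives have a fitted effect of over 40% in size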
#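 In this qHTS format, compounds are incubated with 1.5 nM cruzain for 15 min at room temperature before 2 uM Z-FR-AMC is added. Release of AMC is followed at 360/450 nm, and progress is taken as the 60 s fluorescence difference.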
# The depositor's hits bear a star; u = inconclusive; ! = not confirmed by another sample. An excerpt weighted towards active compounds, which were near 2.4% of everything screened. Calls come from the whole dose curve; as a rule, active = well fitted curve in the direction sought with a large enough effect; inconclusive = small, poorly fitted or top-dose-only effect, or another doubt; inactive = no such curve, though single readings can be large; an effect the other way counts as inactive or inconclusive. Potency is the fitted concentration of half-maximal effect.
SMILES,Cruzain inh noDet,Cruzain inh Det
COc1ccc(/C=C2/C(=O)N(Cc3ccccc3)N=C2C)cc1,1%,0%
CCc1ccc(NCc2cc3cc4c(cc3n(CC(=O)Nc3ccc(C)cc3)c2=O)OCO4)cc1,-22%,-3%
CN(C)c1ccc(C(=O)NCc2ccc3c(c2)CCN3C(=O)c2ccc(Cl)cc2)cc1,-2%,6%
O=C(C1=NN(c2ccccc2)C2C(=O)N(c3ccc(Cl)cc3)C(=O)C12)c1ccccc1 (stereo not given),10µM*,-2%
Oc1ccc2ccccc2c1/C=N/Nc1ccccc1,-7%,-6%
Cc1ccc(Nc2ncc(C(=O)N3CCN(c4cccc(Cl)c4)CC3)c3ccccc23)cc1Cl,7.9µM*,-6%
Oc1ccc(Cl)cc1-c1cc(-c2ccccc2Cl)[nH]n1,u,-12%
Cc1ccc(NC(=O)CN(C)S(=O)(=O)c2cccc3cccnc23)c(C)c1,8%,0%
O=C(N/N=C\C=C\c1ccc2c(c1)OCO2)C1COc2cc3ccccc3cc2O1 (stereo not given),25µM*,-7%
CCOP(=O)(OCC)C(Nc1cccc(C(F)(F)F)c1)c1ccc(Br)cc1 (stereo not given),3%,-8%
O=C(Cn1c2c(sc1=O)C1c3ccccc3OCC1CS2)Nc1ccc(Cl)c(Cl)c1 (stereo not given),6.3µM*,-2%
N#Cc1ccc(N/N=C/c2cn(-c3ccccc3)nc2-c2ccccc2)c([N+](=O)[O-])c1,5µM*,-5%
O=C(CSc1ccc(Cl)cc1)Nc1ccc(NC(=O)c2ccco2)cc1,10µM*,4%
CCc1ccc(NCc2cc3cc4c(cc3n(CC(=O)Nc3ccc(F)cc3)c2=O)OCCO4)cc1,20µM*,-8%
COCCNC(=O)CSc1nc(-c2ccccc2)c(-c2ccccc2)o1,u,-2%
CCOC(=O)N1CCC(Nc2ncnc3c2cnn3-c2ccc(C)cc2C)CC1,25%,-2%
O=C(C1=NN(c2ccccc2)C2C(=O)N(c3cccc(Cl)c3)C(=O)C12)c1ccccc1 (stereo not given),u,-7%
CC(C)(C)C(=O)NCCc1nc2ccccc2n1CCCCOc1ccc(Cl)cc1,u,-12%
C[C@H](CO)NC(=O)[C@H](C)[C@@H]1C[C@@]1(C)[C@@H](NC(=O)OCc1ccccc1)c1ccccc1,16%,2%
Cc1cccc(/C=C2\CS/C(=C\c3cccc(C)c3)C2=O)c1,25µM*,-2%
Cc1ccc(C)c(S(=O)(=O)N2CCN(C(C(=O)Nc3ccc(F)cc3)c3ccccc3)CC2)c1 (stereo not given),25µM*,-3%
Cc1cc(NC(=O)CSc2nc(-c3ccco3)cc(C(F)(F)F)n2)no1,20µM*,-4%
N#C/C(=C\c1ccccc1[N+](=O)[O-])c1nc(C2CC2)cs1,7%,-7%
COc1ccccc1CNC(=O)CCCn1c(=O)c2cccn2c2ccccc21,u,-4%
O=c1c(CCc2ccccc2)nc2cncnc2n1Cc1ccccc1,3.2µM*,3%
SMILES,Cruzain inh noDet,Cruzain inh Det
O=C(/C=C/c1ccc2c(c1)OCO2)Nc1nc2ccccc2s1,-11%,-1%
COCCNC(=O)C1(C)Oc2ccccc2NC1=O (stereo not given),-2%,-4%
COc1ccc2c(c1)CCC1C2CC[C@@]2(C)C(O)CCC12 (stereo not given in full),-6%,-1%
O=C(Oc1ccc(OC(=O)c2ccco2)c(S(=O)(=O)c2ccc(Br)cc2)c1)c1ccco1,25µM*,-1%
O=C(NC(C(=O)N1CCCC1C(=O)O)=C1CCCCC1)c1ccccc1 (stereo not given),2%,3%
CCOC(=O)N1CCN(C(=O)Cn2ncc3c4ccccc4n(Cc4ccc(F)cc4)c3c2=O)CC1,u,-12%
Cc1cc(C)cc(-n2c(C)cc(/C=N/NC(=O)c3cccc([N+](=O)[O-])c3C)c2C)c1,u,-4%
CC(C)(C)OC(=O)N[C@@H](Cc1c[nH]c2ccccc12)c1nnc(SCC(N)=O)o1,13%,3%
CCOC(=O)c1c(C)[nH]c(C(=O)COC(=O)[C@H](C)NC(=O)c2ccccc2Cl)c1C,-1%,-27%
Nc1ccc(N=Nc2ccccc2)c(N)n1,20µM*!,-3%
O=C(CN1C(=O)NC(Cc2c[nH]c3ccccc23)C1=O)Nc1cccc(S(=O)(=O)N2CCCCCC2)c1 (stereo not given),-28%,-8%
COc1ccc(OCC(=O)N2CCN(Cc3c[nH]c4ccccc34)CC2)cc1,-6%,7%
CC(=O)Nc1nnc(Cc2ccccc2)s1,-4%,1%
O=C(NCCc1ccccc1)c1ccc([N+](=O)[O-])cc1,0%,3%
O=CN1CCN(C(=O)c2ccccc2Cl)CC1,7%,2%
Cc1ccc(-n2c(=O)c3oc4ccccc4c3n(CC(=O)Nc3ccc(F)c(Cl)c3)c2=O)cc1C,10µM*,-3%
Cc1cc(NC(=O)CCSc2nc(-c3ccco3)cc(C(F)(F)F)n2)no1,8%,4%
CC1CC(C)CN(C(=O)c2ccc(CSc3nc4ccncc4[nH]3)cc2)C1 (stereo not given),9%,2%
Cc1cc2cc(CN(Cc3cccs3)C(c3nnnn3C(C)(C)C)C(C)C)c3nnnn3c2cc1C (stereo not given),7.9µM*,-2%
CCn1cnc2cc(NS(=O)(=O)c3ccc(C)cc3)ccc21,20%,0%
COC(=O)[C@@H](NC(=O)NC(C)CCc1ccccc1)C(C)C (stereo not given in full),12%,5%
CC1CCCN(c2ccc(/C=C(\C#N)c3nn(-c4ccccc4)c(N)c3C#N)cc2[N+](=O)[O-])C1 (stereo not given),-29%,-4%
Cc1ccc(C(=O)NCC(=O)OC(C)C(=O)NCCC2=CCCCC2)cc1C (stereo not given),u,22µM*
CCn1c(C)c2c([n+]1CC)CC(C)(C)CC2=O,3%,3%
NC1=NC2(CCN(Cc3ccccc3)CC2)n2c(nc3ccccc32)N1,20%,4%
SMILES,Cruzain inh noDet,Cruzain inh Det
O=C(NC(=S)Nc1cc(Cl)ccc1N1CCOCC1)c1ccc(-c2cccc(Cl)c2)o1,7.9µM*,5%
CCN1C[C@@]2(COC)CC[C@H](O)[C@@]34[C@@H]2C[C@@H]([C@@H]13)[C@]1(O)C[C@@H](OC)C2C[C@H]4[C@H]1[C@H]2OC(C)=O,-9%,2%
O=C(N/N=C/c1ccc(-c2cccc(C(F)(F)F)c2)o1)c1ccccc1Br,18%,-9%
Cc1cc2cc(CNC(=O)Nc3cccc(Cl)c3)ccc2n1C,13µM*,2%
Cc1nn(CC(=O)Nc2ccc3c(c2)nc(CN2CCCC2)n3C)c(=O)c2ccccc12,-12%,-2%
O=C(CSc1nnc(SCc2cccc3ccccc23)s1)c1ccc2c(c1)OCO2,25µM*,-2%
O=Nc1ccc(Nc2ccccc2)cc1,7.9µM*,7.1µM*
O=C(COC(=O)CCOc1ccccc1)Nc1ccc(Cl)cn1,-2%,-5%
C=C1C2(C(=O)Nc3nccs3)CCC(C2)C1(C)C (stereo not given),2%,0%
CCOC(=O)c1ccc(NC(=O)Cn2cc(C(=O)c3ccc(CC)cc3)c(=O)c3ccc(C)nc32)cc1,10%,0%
CCCCSc1nnc2c(n1)[nH]c1ccccc12,25µM*,0%
N#CC1=C(N)N2C(=C(C#N)C1c1ccccc1)Sc1ccccc12 (stereo not given),13µM*,-2%
COc1cccc(/C=C/c2nc(C#N)c(N3CCN(C)CC3)o2)c1,3.2µM*,25µM*
N/C(=N\c1nc(CSc2ccc(Cl)cc2)cc(=O)[nH]1)Nc1cccc2ccccc12,10µM*,-4%
Cc1ccc2nc(/C(C#N)=C\c3cc(C)n(-c4cccc([N+](=O)[O-])c4)c3C)[nH]c2c1,25µM*,4%
COc1ccccc1Nc1nn2c(=O)c3ccc(C(=O)NCc4ccc(F)cc4)cc3nc2s1,-12%,-4%
O=C(NCc1cccs1)c1csc2ccccc12,4%,-13%
NC1=NC(c2cccc(O)c2)n2c(nc3ccccc32)N1 (stereo not given),1%,2%
CNC(=O)/C(C#N)=C/c1ccc(-c2ccc(OC)cc2[N+](=O)[O-])o1,0%,3%
